A selection: hits, their analogues and other compounds. The true share with any hit is near 3.6%.
EBV LMP1 NFkB: Epstein-Barr LMP1 NF-kappaB reporter inhibition. AID 504558. LMP1-induced NF-kappaB luciferase reporter cells, luminescence. inhibition, % at 12.5 µM. 350,000 tested, 0.69% active; in the data active = inhibition above about 41%;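 note: 0% = neutral control wells and 100% = reference inhibitor control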
TROY signal inh: inhibitors of TROY-dependent NF-kB signaling; Q293 LMP1-TROYcd NF-kB luciferase reporter, 4 h; inhibition, % at 10 µM; 360,000 tested, 0.98% active;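 active = compounds whose plate-normalised and pattern-corrected inhibition of the luciferase reporter signal at the single screening dose is 50% or more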
TWEAK-Fn14 inh: inhibitors of TWEAK-Fn14 interaction signaling. TWEAK-stimulated Fn14 reporter cells, luciferase luminescence, 8 h. inhibition, % at 10 µM. 360,000 tested, 2% active. AID 1159606; in the data active = inhibition above about 50%
HSF1 activator: increases HSF-1 driven luciferase reporter signal | AID 504408 | activation, % at 9 µM | NIH3T3-HGL HSF-1 luciferase reporter, MG132, 8 h; 100% = twice DMSO control signal | 300,000 tested, 1.7% active;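 active = mean replicate activation of at least 50% with a set share of replicates each reaching 50%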;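 note: 0% = median of the neutral control wells and 100% = twice that signal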
LGR2 antag: Drosophila LGR2 receptor signaling inhibition; 380,000 tested, 0.35% active; inhibition, % at 9.99 µM; HEK293 LGR2, CRE-luciferase, bursicon-stimulated, 4 h; AID 720647;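 active = drop in luminescence signal, shown as inhibition above about 50% in the replicate tests, limit read from the data, passing the limit was not always enough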;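 note: agonist challenge used bursicon conditioned medium at about half maximal strength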
HSF1 inh: HSF1 inhibition; 300,000 tested, 0.77% active; NIH3T3-HGL HSE-luciferase, MG132-induced, luminescence 8 h; hits give low values; activity change, negative = inhibition, % at 7.5 µM (by protocol); AID 2098;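 active = more than half of replicate wells show activity change below -50%, luminescence cut by over half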;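 note: luciferase reports HSF-1 transcriptional activity via heat shock element; 0% = median of DMSO wells and -100% = zero luminescence signal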
* hit, by the source's call; ? = inconclusive; nt = not tested or not shown.

SMILES	EBV LMP1 NFkB	TROY signal inh	TWEAK-Fn14 inh	HSF1 activator	LGR2 antag	HSF1 inh
Cc1nccn1Cc1cccc2ccccc12	-1	11	-7	-64	-2	-53*
O=C(C[C@@H]1C[C@H]2c3cc(NC(=O)CC4CC4)ccc3O[C@H]2[C@H](CO)O1)NCc1cccnc1	nt	nt	nt	nt	1	nt
CC(=O)c1cccc(NC(=S)NC(=O)c2cccc(Cl)c2)c1	-20	-43	-26	56*	-57	37
OC12CCCCC1C(c1ccc3c(c1)OCO3)N(Cc1ccccc1F)CC2 (stereo unspecified)	5	5	3	57*	0	28
COc1cc2c(c(OC)c1OC)-c1ccc(SC)c(=O)cc1C(NC=O)CC2 (stereo unspecified)	3	29	57*	nt	20	nt
O=C(C[n+]1cccc(C(=O)Nc2ccccc2)c1)c1ccc(Cl)cc1	nt	-8	12	nt	-20	nt
Brc1ccc(-c2cn3nc4c(nc3n2)CCCC4)cc1	38	-4	-16	17	nt	14
C[C@@H]1CN([C@@H](C)CO)C(=O)Cc2cc(NC(=O)CCC(F)(F)F)ccc2O[C@H]1CN(C)C(=O)Nc1ccc(F)cc1	nt	nt	nt	nt	2	nt
CCc1ccc2oc(-c3cc(N)ccc3Cl)nc2c1	-47	57*	83*	-51	nt	-45
COc1ccc(S(=O)(=O)Nc2ccc3c(c2)OCCO3)cc1OC	6	21	55*	-1	-2	-21
O=C(c1ccccc1)N1N=C(c2ccccc2)CC1c1ccccc1[N+](=O)[O-] (stereo unspecified)	1	-53	-36	18	-8	15
COc1ccc(-c2cc3nc4n(c(=O)c3s2)CCCCC4)cc1	-20	2	31	40	11	18
CCCC(=O)Nc1ccccc1NC(=O)c1ccc2c(c1)OCO2	78*	5	-3	-2	4	-4
O=C(COc1ccc2ccccc2c1)Nc1cccc(C(=O)Nc2ccccc2C(=O)O)c1	-5	15	-1	7	-9	-11
Cc1ccc(C(=O)/C=C/c2ccc(-c3ccccc3[N+](=O)[O-])o2)cc1	-8	30	41	-1	nt	2
COc1cc(-c2nc3cnccn3c2Nc2ccc(C)cc2)ccc1O	-8	-46	-18	-9	-12	-10
CC(=O)c1c(C)[nH]c(C(=O)O)c1C	-10	11	13	-4	17	-2
Cc1cccn2c(=O)c3cc(C(=O)N4CCCCC4)sc3nc12	-19	-30	-21	16	2	7
CCOC(=O)C1CCN(c2ncnc3c2cnn3-c2ccc(Cl)cc2)CC1	25	-1	52*	-18	-33	-7
O=C(N/N=C/c1ccc(-c2cccc([N+](=O)[O-])c2)o1)c1ccc([N+](=O)[O-])cc1	4	0	-8	-6	34	-1
CCN(CC(O)Cn1c2ccccc2c2ccccc21)S(=O)(=O)c1ccc(C)cc1 (stereo unspecified)	-7	23	30	11	nt	5
Nc1n[nH]c2c1C1(CCCCC1)Cc1ccccc1-2	1	4	-17	-3	nt	-11
CN1CCc2c(sc3c2c(=O)n(-c2ccc(Cl)cc2)c2nncn32)C1	-1	-23	0	-63	nt	-55*
CCC(=O)N(C)C[C@H]1Oc2cc(C#CCOC)ccc2S(=O)(=O)N([C@@H](C)CO)C[C@@H]1C	nt	nt	nt	nt	29	nt
O=C(O)c1cc(S(=O)(=O)N(Cc2ccccc2)c2ccccc2Cl)ccc1Cl	1	6	-6	-57	-1	-52*
SMILES	EBV LMP1 NFkB	TROY signal inh	TWEAK-Fn14 inh	HSF1 activator	LGR2 antag	HSF1 inh
Cc1cc(C)n(-c2ccc(C(=O)Nc3ccc(S(=O)(=O)NCc4ccco4)cc3)cc2)n1	13	38	59*	-10	nt	0
CN(C)C(=O)C[C@@H]1C[C@H]2c3cc(NC(=O)NC4CCCCC4)ccc3O[C@H]2[C@H](CO)O1	nt	nt	nt	nt	0	nt
COc1ccccc1C(=O)NC1CCSc2ccccc21 (stereo unspecified)	-2	7	-15	63*	-3	17
CO[C@H]1CN(C)C(=O)c2cc(NC(C)=O)ccc2OC[C@@H](C)N(Cc2cncnc2)C[C@H]1C	nt	nt	nt	nt	-3	nt
COc1cccc(NC(=O)N2CC(=O)N3[C@@H](CO)[C@H](c4ccc(C#CC5CCCC5)cc4)[C@@H]3C2)c1	nt	nt	nt	nt	19	nt
CCN(CC)S(=O)(=O)c1cccc(NC(=O)c2ccc(-n3nc(C)cc3C)cc2)c1	7	48	60*	-32	33	-18
C[C@H](CO)N1C[C@H](C)[C@@H](CN(C)Cc2ccc(C(F)(F)F)cc2)Oc2c(NS(=O)(=O)c3ccc(F)cc3)cccc2C1=O	nt	nt	nt	nt	5	nt
CCCNC(=O)C[C@@H]1CC[C@H]2[C@@H](COc3ccc(NC(=O)c4ccc(OC)cc4)cc3C(=O)N2C)O1	nt	nt	nt	nt	-7	nt
NS(=O)(=O)c1cc2c(cc1Cl)NCNS2(=O)=O	1	0	7	-75	1	-69*
Cc1noc(C)c1NC(=O)Nc1ccc2c(c1)C(=O)N([C@H](C)CO)C[C@H](C)[C@H](CN(C)Cc1ccc3c(c1)OCO3)O2	nt	nt	nt	nt	-9	nt
CCOC(=O)c1ccc(-c2ccc(/C=N/NC(=O)Cc3nnc(N)s3)o2)cc1	-40	-61	-24	71*	-85	27
C[C@H]1CN([C@@H](C)CO)S(=O)(=O)c2ccc(C3=CCCC3)cc2O[C@H]1CN(C)C(=O)C1CCCCC1	nt	nt	nt	nt	11	nt
CO[C@H]1CN(C)C(=O)c2cc(NC(=O)C3CC3)ccc2OC[C@@H](C)N(CCc2ccccc2)C[C@@H]1C	nt	nt	nt	nt	7	nt
COC(=O)c1ccc(CNC(=O)C(NC(=O)c2ccco2)C(C)C)cc1 (stereo unspecified)	-14	-1	40	-66	-7	-58*
COc1ccc(S(=O)(=O)N(C)C[C@@H]2Oc3ccc(NC(=O)CCCN(C)C)cc3CC(=O)N([C@@H](C)CO)C[C@H]2C)cc1	nt	nt	nt	nt	-11	nt
C=CCNc1ccc(N2C(=O)C3CCC(C)CC3C2=O)cc1[N+](=O)[O-] (stereo unspecified)	nt	nt	nt	1	-13	2
N/C(=N\OC(=O)c1ccc2c(c1)OCO2)c1cccc([N+](=O)[O-])c1	-16	-48	-5	59*	-31	50
COc1cccc(N=Nc2ccc3ccccc3c2O)c1	-10	58*	75*	-70	16	-62*
COc1ccc(C(=O)Nc2nnc(-c3cccs3)s2)cc1	-4	7	55*	40	?	14
O=S(=O)(Cc1noc(-c2ccccc2Cl)n1)c1ccccn1	-19	-19	1	61*	-22	23
CC(C)c1ccc(/C=C/C(=O)Nc2nncs2)cc1	-23	37	50	41	64*	3
CN(C)C(=O)c1ccc(-c2ccc3c(c2)[C@@H]2[C@@H](CCN2C(=O)C2CCOCC2)[C@@H](CO)N3C)cc1	nt	nt	nt	nt	-8	nt
CO[C@H]1CN(C)C(=O)c2ccc(NS(C)(=O)=O)cc2OC[C@H](C)N(C(=O)C2CC2)C[C@@H]1C	nt	nt	nt	nt	0	nt
COc1ccc(NC(=O)Nc2ccc3c(c2)C(=O)N([C@@H](C)CO)C[C@@H](C)[C@H](CN(C)CC2CCCCC2)OCCCC[C@H](C)O3)cc1	nt	nt	nt	nt	12	nt
COc1ccccc1C(=O)Nc1ccc2c(c1)C(=O)N(C)[C@H]1CC[C@@H](CC(=O)NCc3ccc(Cl)c(Cl)c3)O[C@H]1CO2	nt	nt	nt	nt	13	nt
